Measured values published in PubChem BioAssay.
Some of the results follow. The source made the active and inactive calls.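 Rule for the calls, unless noted: active = mean inhibition above about 50% in the one-dose retest (limit read from the data); inactive = the rest.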

Columns and labels:
[1] = target: Sentrin-specific protease 8 (Homo sapiens) (UniProt Q96LD8); experiment: SENP8 protease inhibitors, retest, confirmation, biochemical, luminescence, single concentration (AID 488912;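 active = mean inhibition across replicates above about 50%, limit read from the data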); details: Recombinant SENP8, Z-RLRGG-aminoluciferin luminescence, 60 min; at 12.5 µM; stronger effect = higher value
[2] = target: Sentrin-specific protease 6 (Homo sapiens) (UniProt Q9GZR1); experiment: SENP6 protease inhibitors, confirmation, biochemical, luminescence, single concentration (AID 488915); details: recombinant SENP6, Z-RLRGG-aminoluciferin luminescence; at 12.5 µM; stronger effect = higher value
[3] = target: Sentrin-specific protease 7 (Homo sapiens) (UniProt Q9BQF6); experiment: SENP7 protease inhibitors, retest, confirmation, biochemical, luminescence, single concentration (AID 488917); details: recombinant SENP7, Z-RLRGG-aminoluciferin luminescence, 40 min; at 12.5 µM; stronger effect = higher value
[4] = target: Caspase-3 (Homo sapiens) (UniProt P42574); experiment: caspase-3 protease inhibitors, confirmation, selectivity assay for SENP inhibitor project, biochemical, single concentration (AID 488918;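 active = mean inhibition above about 50%, limit read from the data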;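 note: plate controls were enzyme with DMSO for no effect and wells without caspase-3 for full effect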); details: purified caspase-3, Z-DEVD-aminoluciferin luminescence, 60 min; at 12.5 µM; stronger effect = higher value
[5] = luciferase luminescence interference by compounds, confirmation, artefact control for SENP inhibitor project, biochemical, single concentration, SENP8 reaction pre-completed (AID 488919;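 active = mean inhibition above about 50% when retested at one dose, limit read from the data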;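 note: plate controls were DMSO wells with completed reaction for no effect and substrate without enzyme for full effect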); details: Pre-incubated SENP8/Z-RLRGG-aminoluciferin, at 12.5 µM, stronger effect = higher value
[6] = target: Protein Mdm4 (Homo sapiens) + E3 ubiquitin-protein ligase Mdm2 (Homo sapiens) (UniProt O15151+Q00987); experiment: retested Mdm2-MdmX interaction blockers, confirmation, cell-based, luminescence, single concentration, set 2 (AID 504601;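 active = mean inhibition of the luminescence signal across two replicates at or above 26 percent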); details: SaOS-2 split-luciferase Mdm2/MdmX complementation, at 8 µM, stronger effect = higher value
[7] = target: Tumor necrosis factor receptor superfamily member 10B (Homo sapiens) (UniProt O14763); experiment: caspase-8 TRAIL sensitization, hit retest, confirmation, cell-based, NB7+caspase-8, with/without TRAIL, luminescence panel (AID 651596; in the data active = activity above about 50%); details: NB7 neuroblastoma + caspase-8, TRAIL sensitization, luminescence viability, with TRAIL, mean of runs, at 10 µM, stronger effect = higher value
[8] = as above; details: NB7 neuroblastoma + caspase-8, without TRAIL, luminescence viability, without TRAIL, mean of runs, at 10 µM
[9] = target: Carboxy-terminal domain RNA polymerase II polypeptide A small phosphatase 1 (Homo sapiens) (UniProt Q9GZU7); experiment: Scp-1 binding by thermal shift, confirmation, orthogonal assay for Scp-1 inhibitor project, biophysical, differential scanning fluorimetry (AID 540329;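 active = substances whose mean melting-temperature shift, as a percentage of the reference inhibitor's shift, reaches about 5.3%, limit read from the data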;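 note: 0% = Tm of DMSO wells and 100% = Tm with sodium orthovanadate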); details: Recombinant SCP1, Sypro Orange thermal shift Tm; at 40 µM; stronger effect = higher value
[10] = Apaf-1 inhibitors, single-dose retest, confirmation, biochemical, fluorescence, DEVD-Rh110, 20 µM (AID 504614;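 active = mean inhibition of at least 40% at 20 µM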;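 note: plate controls were DMSO wells for no effect and DEVD-CHO caspase inhibitor control wells for full effect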); details: reconstituted apoptosome, caspase-3 DEVD-Rh110 fluorescence; at 20 µM; stronger effect = higher value
[11] = Rh110 fluorescence interference by putative Apaf-1 inhibitors, confirmation, artefact control for Apaf-1 inhibitor project, biochemical, 20 µM (AID 504615;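 active = signal rise of 40% or more at 20 µM, treated as a fluorescence artifact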); details: quenched caspase reaction, at 20 µM, stronger effect = higher value
[12] = fluorescence interference of Apaf-1 inhibitor hits, dose response, artefact control for Apaf-1 inhibitor project (AID 588538; call rule not given here); details: fluorescence interference counterscreen, Apaf-1 assay format
[13] = Peg3 promoter reporter inhibitors, retest, confirmation, cell-based, HeLa, luciferase reporter, single concentration (AID 602417;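 active = at 20 µM dose, 40% or more inhibition averaged across four replicates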); details: HeLa PEG-Prom luciferase reporter, luminescence, overnight; at 20 µM; stronger effect = higher value
[14] = target: PEG-3 (UniProt Q6IN02); experiment: Peg3 promoter luciferase inhibitors, potency, dose response, cell-based, HeLa, CREF/GAPDH counter-screen panel (AID 624167); details: CREF/GAPDH counter-screens; HeLa PEG-Prom luciferase reporter, overnight, run 1, dose range 1, at 100 µM (top of the series) unless noted
[15] = target: PEG-3 (UniProt Q6IN02); experiment: as above; details: CREF/GAPDH counter-screens; HeLa PEG-Prom luciferase reporter, overnight, run 2, dose range 1, at 100 µM (top of the series) unless noted
[16] = system: Rat fibroblasts (CREF); experiment: as above; details: CREF/GAPDH counter-screens; run 1, dose range 1, at 100 µM (top of the series)
[17] = system: Rat fibroblasts (CREF); experiment: as above; details: CREF/GAPDH counter-screens; run 2, dose range 1, at 100 µM (top of the series)

Caspase-3 (Homo sapiens), sequence (P42574 28-227 limits assumed): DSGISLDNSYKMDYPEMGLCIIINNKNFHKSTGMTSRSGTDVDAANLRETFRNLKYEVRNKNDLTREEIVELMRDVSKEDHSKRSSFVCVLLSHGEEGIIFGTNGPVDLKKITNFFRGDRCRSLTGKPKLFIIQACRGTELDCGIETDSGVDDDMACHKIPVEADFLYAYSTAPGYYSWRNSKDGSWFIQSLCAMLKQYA
Sentrin-specific protease 8 (Homo sapiens), sequence (Q96LD8 whole entry, looked up): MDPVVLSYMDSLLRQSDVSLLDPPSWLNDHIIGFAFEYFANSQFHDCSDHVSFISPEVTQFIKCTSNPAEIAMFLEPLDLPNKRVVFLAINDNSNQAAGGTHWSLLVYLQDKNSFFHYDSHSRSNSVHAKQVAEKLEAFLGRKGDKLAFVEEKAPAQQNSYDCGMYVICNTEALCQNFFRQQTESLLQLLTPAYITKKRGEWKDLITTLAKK
Protein Mdm4 (Homo sapiens) + E3 ubiquitin-protein ligase Mdm2 (Homo sapiens), sequence (O15151 whole entry, looked up): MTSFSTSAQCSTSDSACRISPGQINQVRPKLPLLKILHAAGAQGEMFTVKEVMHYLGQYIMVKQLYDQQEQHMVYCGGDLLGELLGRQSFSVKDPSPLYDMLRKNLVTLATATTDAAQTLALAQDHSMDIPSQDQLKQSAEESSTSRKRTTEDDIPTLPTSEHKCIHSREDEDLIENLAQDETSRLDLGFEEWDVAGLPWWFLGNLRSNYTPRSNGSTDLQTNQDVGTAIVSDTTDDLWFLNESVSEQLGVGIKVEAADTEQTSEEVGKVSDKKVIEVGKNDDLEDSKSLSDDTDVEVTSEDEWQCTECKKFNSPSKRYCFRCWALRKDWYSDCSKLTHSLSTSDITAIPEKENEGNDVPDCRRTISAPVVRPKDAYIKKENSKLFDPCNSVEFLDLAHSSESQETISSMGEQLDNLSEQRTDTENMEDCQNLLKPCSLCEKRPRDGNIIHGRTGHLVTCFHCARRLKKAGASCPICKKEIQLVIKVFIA
Protein Mdm4 (Homo sapiens) + E3 ubiquitin-protein ligase Mdm2 (Homo sapiens), sequence (Q00987 whole entry, looked up): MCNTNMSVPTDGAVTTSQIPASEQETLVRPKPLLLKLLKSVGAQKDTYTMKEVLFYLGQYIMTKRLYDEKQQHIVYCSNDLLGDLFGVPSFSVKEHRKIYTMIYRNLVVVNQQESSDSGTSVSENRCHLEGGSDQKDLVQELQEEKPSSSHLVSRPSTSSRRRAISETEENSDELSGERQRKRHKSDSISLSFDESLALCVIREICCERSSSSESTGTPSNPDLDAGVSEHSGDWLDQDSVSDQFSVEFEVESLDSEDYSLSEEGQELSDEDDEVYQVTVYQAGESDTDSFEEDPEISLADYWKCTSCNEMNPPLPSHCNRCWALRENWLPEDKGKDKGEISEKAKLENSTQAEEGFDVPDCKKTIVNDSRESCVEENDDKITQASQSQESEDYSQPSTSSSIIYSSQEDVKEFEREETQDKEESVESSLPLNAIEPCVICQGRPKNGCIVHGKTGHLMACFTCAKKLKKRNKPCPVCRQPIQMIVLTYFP
Tumor necrosis factor receptor superfamily member 10B (Homo sapiens), sequence (O14763 whole entry, looked up): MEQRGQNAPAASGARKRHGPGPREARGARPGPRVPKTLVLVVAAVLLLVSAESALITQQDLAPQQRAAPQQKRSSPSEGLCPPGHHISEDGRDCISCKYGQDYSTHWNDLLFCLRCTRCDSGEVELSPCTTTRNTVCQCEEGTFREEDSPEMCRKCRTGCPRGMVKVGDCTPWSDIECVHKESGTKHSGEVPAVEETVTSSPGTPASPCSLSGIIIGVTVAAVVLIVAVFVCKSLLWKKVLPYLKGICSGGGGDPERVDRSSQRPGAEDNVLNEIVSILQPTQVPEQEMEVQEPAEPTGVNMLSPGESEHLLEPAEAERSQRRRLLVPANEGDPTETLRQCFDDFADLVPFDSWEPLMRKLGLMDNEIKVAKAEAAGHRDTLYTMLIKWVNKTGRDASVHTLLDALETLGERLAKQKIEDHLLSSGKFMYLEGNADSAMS
Sentrin-specific protease 6 (Homo sapiens), sequence (Q9GZR1 628-1112 limits assumed): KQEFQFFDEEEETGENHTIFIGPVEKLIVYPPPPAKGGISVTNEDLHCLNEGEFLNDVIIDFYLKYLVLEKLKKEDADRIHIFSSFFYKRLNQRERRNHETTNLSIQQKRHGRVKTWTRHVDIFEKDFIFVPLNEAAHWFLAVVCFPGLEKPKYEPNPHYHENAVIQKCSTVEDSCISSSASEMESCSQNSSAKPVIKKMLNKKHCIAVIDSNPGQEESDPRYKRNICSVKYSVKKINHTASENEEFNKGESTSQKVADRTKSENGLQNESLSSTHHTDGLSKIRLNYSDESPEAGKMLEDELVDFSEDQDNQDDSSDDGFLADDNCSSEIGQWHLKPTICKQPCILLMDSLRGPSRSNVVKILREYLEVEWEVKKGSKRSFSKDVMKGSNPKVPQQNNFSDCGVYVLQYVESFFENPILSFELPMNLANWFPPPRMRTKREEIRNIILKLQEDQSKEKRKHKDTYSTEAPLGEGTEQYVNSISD
Sentrin-specific protease 7 (Homo sapiens), sequence (Q9BQF6 706-1050 limits assumed): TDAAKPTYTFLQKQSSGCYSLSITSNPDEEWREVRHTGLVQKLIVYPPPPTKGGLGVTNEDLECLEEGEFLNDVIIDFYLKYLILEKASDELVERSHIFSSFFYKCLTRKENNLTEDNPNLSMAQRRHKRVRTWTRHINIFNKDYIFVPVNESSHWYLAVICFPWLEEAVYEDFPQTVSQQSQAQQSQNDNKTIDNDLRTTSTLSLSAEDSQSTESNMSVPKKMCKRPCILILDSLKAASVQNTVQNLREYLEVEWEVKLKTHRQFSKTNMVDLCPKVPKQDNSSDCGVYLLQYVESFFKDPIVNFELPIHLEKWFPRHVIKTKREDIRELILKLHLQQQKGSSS
PEG-3, sequence (Q6IN02 whole entry, looked up): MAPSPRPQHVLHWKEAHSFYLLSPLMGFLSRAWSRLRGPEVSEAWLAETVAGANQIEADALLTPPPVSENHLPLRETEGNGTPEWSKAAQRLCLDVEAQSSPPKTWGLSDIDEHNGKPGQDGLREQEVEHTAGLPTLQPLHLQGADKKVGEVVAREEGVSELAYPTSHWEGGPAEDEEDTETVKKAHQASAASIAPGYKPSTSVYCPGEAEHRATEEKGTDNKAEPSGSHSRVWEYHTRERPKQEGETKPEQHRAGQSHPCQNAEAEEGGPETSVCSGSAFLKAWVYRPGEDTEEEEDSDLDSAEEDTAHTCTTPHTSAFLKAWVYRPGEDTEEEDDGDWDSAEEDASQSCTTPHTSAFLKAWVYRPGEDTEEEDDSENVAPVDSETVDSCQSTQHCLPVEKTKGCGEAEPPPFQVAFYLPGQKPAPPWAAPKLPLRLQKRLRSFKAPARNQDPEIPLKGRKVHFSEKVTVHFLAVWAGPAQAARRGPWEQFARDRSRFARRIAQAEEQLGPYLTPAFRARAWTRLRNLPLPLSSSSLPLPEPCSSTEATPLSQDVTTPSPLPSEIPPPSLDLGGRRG
Carboxy-terminal domain RNA polymerase II polypeptide A small phosphatase 1 (Homo sapiens), sequence (Q9GZU7 76-261 limits assumed): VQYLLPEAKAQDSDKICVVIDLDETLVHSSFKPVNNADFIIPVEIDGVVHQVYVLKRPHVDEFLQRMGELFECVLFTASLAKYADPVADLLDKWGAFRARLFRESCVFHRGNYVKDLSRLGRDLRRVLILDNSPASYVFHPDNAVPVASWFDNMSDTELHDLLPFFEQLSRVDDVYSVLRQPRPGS

## COc1ccc2occ(C(=O)c3ccc(N=C(C)N(C)C)cc3)c2c1
[1]
  inhibition: 44.8% (inactive)
[2]
  inhibition: 42.5% (inactive)
[3]
  inhibition: 73% (active)
[4]
  inhibition: 65.7% (active)
[5]
  inhibition: 51.3% (active)

## Cc1cc(C(=O)Nc2nnc(C3CC3)s2)c(C)s1
[1]
  inhibition: 63.4% (active)
[2]
  inhibition: 80.8% (active)
[3]
  inhibition: 94.1% (active)
[4]
  inhibition: 83.7% (active)
[5]
  inhibition: 16.4% (inactive)

## CCNc1nc(N)nc(Oc2ccc(OCC)nn2)n1
[1]
  inhibition: 6.2% (inactive)
[2]
  inhibition: 8.1% (inactive)
[3]
  inhibition: -2% (inactive)
[4]
  inhibition: 3.8% (inactive)
[5]
  inhibition: 0.2% (inactive)

## O=C(NC(=O)c1ccccc1)Nc1ccccc1O
[1]
  inhibition: -10% (inactive)
[2]
  inhibition: 6.3% (inactive)
[3]
  inhibition: 69.7% (active)
[4]
  inhibition: 73.3% (active)
[5]
  inhibition: 23.8% (inactive)

## CCOC(=O)c1sc(NC(=O)c2ccncc2)nc1C
[1]
  inhibition: 0.5% (inactive)
[2]
  inhibition: 74.8% (active)
[3]
  inhibition: 90.8% (active)
[4]
  inhibition: 84.4% (active)
[5]
  inhibition: 20% (inactive)

## CC(=NCc1ccco1)c1c(C(F)(F)F)[nH]n(-c2nc3ccccc3s2)c1=O
[1]
  inhibition: 91.7% (active)
[2]
  inhibition: 91.9% (active)
[3]
  inhibition: 99.8% (active)
[4]
  inhibition: 98.1% (active)
[5]
  inhibition: 89.3% (active)

## O=c1c2c(nc3n1CCCCC3)sc1c(O)cccc12
[1]
  inhibition: 53.6% (active)
[2]
  inhibition: 49.2% (inactive)
[3]
  inhibition: 75.5% (active)
[4]
  inhibition: 59.4% (active)
[5]
  inhibition: 61.9% (active)

## COc1ccccc1C(=O)Nc1ccc(NC(=O)c2ccco2)c(C)c1
[1]
  inhibition: 45.3% (inactive)
[2]
  inhibition: 47.1% (inactive)
[3]
  inhibition: 81.2% (active)
[4]
  inhibition: 82.5% (active)
[5]
  inhibition: 58.6% (active)

## COc1ccc(Cc2nnc(SCC(=O)c3cccc([N+](=O)[O-])c3)n2C)cc1
[1]
  inhibition: -3.9% (inactive)
[2]
  inhibition: 1.7% (inactive)
[3]
  inhibition: 6.9% (inactive)
[4]
  inhibition: 4.6% (inactive)
[5]
  inhibition: -2.3% (inactive)

## CC(C)Cc1cc(C(=O)Nc2cc(Br)ccc2O)no1
[1]
  inhibition: 6% (inactive)
[2]
  inhibition: 21.4% (inactive)
[3]
  inhibition: 28.9% (inactive)
[4]
  inhibition: 15.4% (inactive)
[5]
  inhibition: 7.1% (inactive)

## COc1cccc(C(=O)Nc2ccc(NC(=O)c3ccco3)cn2)c1
[1]
  inhibition: 53.1% (active)
[2]
  inhibition: 51% (active)
[3]
  inhibition: 82.4% (active)
[4]
  inhibition: 76.1% (active)
[5]
  inhibition: 62.4% (active)

## Nc1ccccc1/C=N\N=C/c1ccccc1N
[1]
  inhibition: 52.9% (active)
[2]
  inhibition: 45.3% (inactive)
[3]
  inhibition: 85.6% (active)
[4]
  inhibition: 68.3% (active)
[5]
  inhibition: 3.9% (inactive)

## O=C1[C@H]2[C@@H](c3ccc(F)cc3)N3C(=O)N(c4ccc(C(F)(F)F)cc4)C(=O)[C@@]3(Cc3ccccc3)[C@H]2C(=O)N1C1CCCCC1
[6]
  inhibition: 101% (active)

## O=C(Nc1ccccc1)c1ccc2c(c1)OCCCO2
[1]
  inhibition: 78.5% (active)
[2]
  inhibition: 77.7% (active)
[3]
  inhibition: 94.2% (active)
[4]
  inhibition: 90% (active)
[5]
  inhibition: 81.9% (active)
[7]
  activity: 79.9%
[8]
  activity: 79.9%

## CCOc1ccc(-c2nnc(-c3ccco3)o2)cc1
[1]
  inhibition: 5.3% (inactive)
[2]
  inhibition: 72.1% (active)
[3]
  inhibition: 79% (active)
[4]
  inhibition: 73.8% (active)
[5]
  inhibition: 15.9% (inactive)
[7]
  activity: 52.5%
[8]
  activity: 56.5%

## CSc1ccc(/C=N/NC(=O)c2cccc(Cl)c2)cc1
[1]
  inhibition: 36.6% (inactive)
[2]
  inhibition: 96.5% (active)
[3]
  inhibition: 44.1% (inactive)
[4]
  inhibition: 93.6% (active)
[5]
  inhibition: 40.2% (inactive)
[9]
  thermal shift relative to vanadate control: 9.78% (active)

## CC(C)n1cnc2c(NCc3ccccc3)cc(OCC3CCN(C)CC3)cc21
[1]
  inhibition: 57.7% (active)
[2]
  inhibition: 75.3% (active)
[3]
  inhibition: 35.5% (inactive)
[4]
  inhibition: 6.2% (inactive)
[5]
  inhibition: -4.2% (inactive)
[10]
  inhibition: 78.1% (active)
[11]
  activation (fluorescence interference): -0.65% (inactive)
[12]
  IC50: > 100 µM (inactive)

## CCOc1cc(N2CCOCC2)c(OCC)cc1NC(=O)COc1cccc2cccnc12
[6]
  inhibition: 92.7% (active)

## Clc1ccc(C2=CSC3=Nc4cccc5cccc(c45)N23)cc1
[1]
  inhibition: 1.7% (inactive)
[2]
  inhibition: 55.9% (active)
[3]
  inhibition: 7.2% (inactive)
[4]
  inhibition: -5.7% (inactive)
[5]
  inhibition: -2.1% (inactive)
[10]
  inhibition: 62.8% (active)
[11]
  activation (fluorescence interference): -1.7% (inactive)
[12]
  IC50: > 100 µM (inactive)

## O=c1c2cc(-c3ccccc3)sc2nc2n1N=C(c1cccs1)CS2
[1]
  inhibition: 11.6% (inactive)
[2]
  inhibition: 3.2% (inactive)
[3]
  inhibition: -0.5% (inactive)
[4]
  inhibition: 8.2% (inactive)
[5]
  inhibition: 3.2% (inactive)
[9]
  thermal shift relative to vanadate control: 11.4% (active)
[7]
  activity: 63.5%
[8]
  activity: 57.9%

## CC[C@]1(C(=O)OC)[C@H]2C(=O)N(Cc3ccccc3)C(=O)[C@H]2[C@H]2CN=C(SCc3ccc(C#N)cc3)N21
[6]
  inhibition: 102% (active)

## Cc1cnc(NC(=O)c2ccccn2)s1
[1]
  inhibition: 74.2% (active)
[2]
  inhibition: 75.6% (active)
[3]
  inhibition: 92.3% (active)
[4]
  inhibition: 91.7% (active)
[5]
  inhibition: 67.2% (active)
[7]
  activity: 63.5%
[8]
  activity: 64.5%

## Cn1c(NC(=O)c2ccccc2)nc2ccccc21
[1]
  inhibition: 55.5% (active)
[2]
  inhibition: 61.6% (active)
[3]
  inhibition: 89.8% (active)
[4]
  inhibition: 83.7% (active)
[5]
  inhibition: 65.2% (active)
[7]
  activity: 50.4%
[8]
  activity: 61.1%

## Cc1ccc2nc(-c3ccc(Br)cc3)cn2c1
[1]
  inhibition: 7.3% (inactive)
[2]
  inhibition: 34.4% (inactive)
[3]
  inhibition: 70% (active)
[4]
  inhibition: 51.5% (active)
[5]
  inhibition: -8.6% (inactive)
[13]
  inhibition: 49.5% (active)
[14]
  inhibition: 101%
[15]
  inhibition: 88.9%
[16]
  inhibition: 93.6%
[17]
  inhibition: 85.5%

## O=C(/C=C/c1ccc2c(c1)OCCO2)c1ccc(O)cc1
[1]
  inhibition: 68.6% (active)
[2]
  inhibition: 59% (active)
[3]
  inhibition: 72.1% (active)
[4]
  inhibition: 54.3% (active)
[5]
  inhibition: 86.9% (active)
[7]
  activity: 41%
[8]
  activity: 45.6%
